Values joined by “and” are separate entries in the source; they are usually repeats but may differ in a detail not shown here. Identical values can stand only once. Screen size: about 2,100 compounds; about 590 (28%) were called active. Another 42% or so got no clear call; they are omitted. Calls come from the whole dose curve; as a rule, active = well fitted inhibition curve with a large enough effect; inconclusive = small, poorly fitted or top-dose-only effect; inactive = flat fitted curve, though single readings scatter. Some of the results follow.

Among the data in PubChem BioAssay AID651814 (National Center for Advancing Translational Sciences (NCATS), 2012) are max response and Potency values, retold here.
Potency is the fitted concentration of half-maximal effect.

DNA dC->dU-editing enzyme APOBEC-3F (Homo sapiens), sequence (Q8IUX4 whole entry, looked up): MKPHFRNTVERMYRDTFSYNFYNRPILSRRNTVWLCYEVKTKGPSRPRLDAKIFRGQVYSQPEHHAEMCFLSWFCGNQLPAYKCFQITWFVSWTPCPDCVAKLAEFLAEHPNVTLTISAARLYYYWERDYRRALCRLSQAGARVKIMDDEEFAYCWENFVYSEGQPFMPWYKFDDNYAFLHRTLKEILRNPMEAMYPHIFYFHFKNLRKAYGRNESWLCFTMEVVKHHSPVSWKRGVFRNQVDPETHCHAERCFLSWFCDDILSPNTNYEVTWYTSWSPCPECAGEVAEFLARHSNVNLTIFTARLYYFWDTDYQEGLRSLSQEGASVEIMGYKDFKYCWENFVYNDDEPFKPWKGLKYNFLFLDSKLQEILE

This experiment concerns the target DNA dC->dU-editing enzyme APOBEC-3F (Homo sapiens) (UniProt Q8IUX4). As to the kind of experiment: qHTS for inhibitors of Vif-A3F interactions: Cherry picks.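 For max response: % of control where 0% means no effect; active compounds raise eYFP fluorescence by blocking Vif-driven A3F loss.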 Note: nearly all actives have a fitted effect of over 70% in size. The conditions noted are these: HeLa A3F-eYFP + Vif (tagged APOBEC3F with the HIV-1 protein that degrades it), eYFP fluorescence, 24 h. A digest of the protocol: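 HeLa cells stably expressing A3F-eYFP plus Vif, cultured overnight, then exposed to compounds at several concentrations for 24 h at 37 deg C. Reduced Vif-driven degradation read as rising eYFP fluorescence (488 nm ex/500-530 nm em) by laser-scanning cytometry; MG132 as positive control.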
A general note: In qHTS, concentration-response curves come from the screen itself.
Turning to `Cc1nc(NC(=O)/C=C/c2ccco2)sc1C`, the max response is -21.9% (inactive).

In the case of `Cc1ccc(N=C2NC(=O)/C(=C/c3cn(C)c4ccccc34)S2)cc1C`, the Potency is 17.7 µM (active). The same measure, in the same setting: the same measure for `Cc1nonc1NC(=O)CSc1nc2c(C)cccc2cc1C#N`: 18.4 µM (active); for `CN(C)c1ccc2ccc3cccc4ccc1c2c34`: 9.2 µM (active).

Regarding `COC(=O)c1cnc(Nc2cc(C)ccc2OC)c2ccccc12`, the max response is -22% (inactive).

As for `CC(=O)Nc1sc(/C(C#N)=C\c2cccc(Cl)c2)nc1-c1ccc(C)cc1`, the Potency is 6.51 µM (active). For the compound `N#C/C(=C\c1ccc(-c2ccc(C(=O)O)cc2)o1)c1nc2ccccc2[nH]1`, the max response was 0.542% (inactive). With `O=C(NC(=S)Nc1ccc(N2CCCCC2)c(Cl)c1)c1ccc2c(c1)OCCO2`, the max response was -28.8% (inactive).

Consider `COc1ccc(-n2cc3c(-c4cccc(Br)c4)nnc(C)c3n2)cc1`, for which the max response is -1.46% (inactive). Turning to `CCC(C)Sc1cccc(-c2nc3cc(C)ccn3c2NC2CCCCC2)c1` (stereo not given), the max response was -1.04% (inactive). On to `CCOc1ccc(N(C)c2ccc(/C=C3/SC(=S)NC3=O)cc2)cc1`, for which the Potency is 15.8 µM (active).

In the case of `O=C1c2ccccc2C(=O)c2c(/C=C/N3CCCCC3)ccnc21`, the Potency was 20.6 µM (active). `O=C(N/N=C/c1c(O)n(-c2ccc(Cl)cn2)c(=O)c2ccccc12)c1ccncc1`: the max response is -9.07% (inactive). For the compound `CCc1ccc2c(c1)NC(=O)C2(C)Cc1ccccc1Cl` (stereo not given), the max response is -19.4% (inactive). For `O=S(=O)(Nc1cc(Sc2ncn[nH]2)c(O)c2ccccc12)c1ccccc1`, the max response is -29.8% (inactive). Same read-out and setting: under `CC(C)c1ccc(C(=O)NCCCNC(=O)c2cnccn2)cc1` stands 1.42% (inactive). Consider `Cc1cc(N/N=C/c2ccc(O)cc2O)nc(-n2nc(C)cc2C)n1`, for which the max response is 2.91% (inactive).

Turning to `CCOC(=O)c1cc2n(c1/N=C/N(C)C)-c1ccccc1C2=O`, the Potency was 18.4 µM (active). The same measure, in the same setting: under `O=C1S/C(=C\c2ccc(N3CCOCC3)o2)C(=O)N1c1ccccc1` stands 3.53 µM (active); under `O=C1/C(=C/c2c[nH]c3ccccc23)CCC/C1=C\c1c[nH]c2ccccc12`, 16.4 µM (active); under `c1ccc(-c2cnn3c(-c4ccccc4)c(-c4ccccc4)nc3n2)cc1`, 1.84 µM (active). With `CCCN1C(=O)C(Cc2nc3ccccc3c(=O)n2CC)c2cc(Br)ccc21` (stereo not given), the max response was -0.982% (inactive).

For `Cn1cccc1/C=C1\SC(=Nc2ccc(O)cc2)NC1=O`, the Potency is 12.5 µM (active).

As to `CCn1c(SCC(=O)N/N=C/c2ccc(C)s2)nc2ccccc21`, the max response is -29.4% (inactive). In the case of `CCOc1c(Cl)cc(/C=N/NC(N)=S)cc1OC`, the max response was -28.8% (inactive).

For `C=CCOC(=O)C1=C(C)NC(C)=C(C(=O)OCC=C)C1c1cn(-c2ccccc2)nc1-c1ccco1`, the max response is 0.509% (inactive). As for `c1ccc2c(CCc3c[nH]c4ccccc34)ccnc2c1`, the Potency is 20.6 µM (active). `Cc1cc2ccccn2c1C(=O)c1ccc([N+](=O)[O-])o1`: the Potency is 11.6 µM (active). As for `Cn1cc(C2=C(c3ccc(Cl)cc3Cl)C(=O)NC2=O)c2ccccc21`, the Potency is 2.91 µM (active) and 14.6 µM (active). Consider `Cc1ccc(C2=NN(C(=O)c3cccs3)C(c3ccccc3O)C2)cc1` (stereo not given), for which the max response is -0.929% (inactive). Consider `Cc1ccc(N2C(=O)[C@@H]3[C@H](C2=O)[C@H]2C=C(C(=O)c4ccccc4)C=CN2[C@@H]3C(=O)c2ccc(Cl)cc2)cc1`, for which the max response was -5.61% (inactive).

Take `CC1(C)Cc2ccccc2C2CC(O)C(=O)N21` (stereo not given): the max response is -21.2% (inactive).

Consider `COC(=O)Cn1c(C)c(/C=C/c2cc[n+](C)cc2)c2ccccc21`, for which the Potency was 18.4 µM (active). Same read-out and setting: under `CC[n+]1ccc(/C=C/c2c[nH]c3ccccc23)cc1` stands 9.2 µM (active). As for `Cc1ccc2nc(NS(=O)(=O)c3ccc(Cl)cc3)c(Nc3ccc(C(=O)O)cc3)nc2c1`, the max response is -8.36% (inactive).

On to `COc1ccc(NC(=O)CN2C(=O)C3(SCC(=O)N3c3ccccc3)c3ccccc32)cc1Cl` (stereo not given), for which the max response was -11.4% (inactive). Turning to `COc1ccc(S(=O)(=O)N2c3ccccc3OCC2CC(=O)O)cc1` (stereo not given), the max response is -27.6% (inactive). For the compound `N#CC1=C(N)Oc2c(sc3ccccc23)C1c1ccco1` (stereo not given), the max response was -18.3% (inactive). Take `COc1ccc(C(=O)NC(=S)NCc2cccnc2)cc1Cl`: the max response is -3.18% (inactive). On to `Cc1ccc(C)c(NC(=O)Cn2cc(S(=O)(=O)Cc3cccc(Cl)c3)c3ccccc32)c1`, for which the Potency was 8.2 µM (active). Regarding `O=C1c2ccccc2C(=O)c2cc(N3CCCCC3)ccc21`, the Potency is 8.86 µM (active). On to `CCCSc1nnc(N2C(=O)C(O)=C(C(=O)c3ccco3)C2c2ccccc2F)s1` (stereo not given), for which the max response was -6.1% (inactive). The same measure, in the same setting: the same measure for `CC1=C(n2nnc3ccccc32)C(c2ccccc2)C(C#N)=C(N)O1` (stereo not given): -5.98% (inactive).

As to `Cc1cc(C(F)(F)F)c(C#N)c(SCC(=O)Nc2nc3ccccc3s2)n1`, the Potency was 20.6 µM (active). For the compound `N#Cc1cccn1-c1nccc(-c2cccs2)n1`, the Potency was 12.5 µM (active).

With `CCOC(=O)/C=c1/s/c(=C\c2c(OC)ccc3ccccc23)c(=O)n1CC(=O)NCC1CCCO1` (stereo not given), the Potency was 11.2 µM (active). On to `Cc1cc(C)cc(Oc2nc(C(F)(F)F)nc3ccccc23)c1`, for which the max response was -26.3% (inactive). As for `Cc1cc(C)nc(Nc2n[nH]c(COc3cccc4ccccc34)n2)n1`, the max response was -15.5% (inactive). Regarding `Nc1c(C(=O)c2ccc(Cl)cc2)sc2nc3c(cc12)CCC3`, the Potency was 23.1 µM (active). Same read-out and setting: the same measure for `Cc1cc(C)c(/C=C2\C(=O)Nc3ccccc32)[nH]1`: 16.4 µM (active); for `CN1/C(=C/C=C(C#N)C#N)C(C)(C)c2ccccc21`: 18.4 µM (active).

In the case of `CCc1ccc2nc(SCC(=O)Nc3ccccc3N3CCOCC3)c(C#N)cc2c1`, the Potency was 1.46 µM (active). For `COc1ccc2oc(=O)c(-c3nc4ccccc4o3)cc2c1`, the Potency was 20.6 µM (active). Regarding `NC(=O)C1CCN(c2nc3ccccc3nc2NS(=O)(=O)c2ccc(Br)cc2)CC1`, the max response is -0.959% (inactive). As for `COc1ccc(-c2cnc3c(NC=O)cc(-c4cc(OC)c(OC)c(OC)c4)cn23)cc1OC`, the Potency is 15.8 µM (active). As to `C=CCN1C(=O)c2ccc(C(=O)N(CC(C)C)c3c(N)n(CCCC)c(=O)[nH]c3=O)cc2C1=O`, the max response is 4.71% (inactive). Same read-out and setting: the same measure for `Cc1ccc(CN(C(=O)c2ccccc2F)c2ccccn2)o1`: -5.38% (inactive). Take `N#CC1=C(N)Oc2cc(N)ccc2C1c1ccc(F)cc1F` (stereo not given): the Potency was 18.4 µM (active).

For the compound `C=C(/C=C/c1ccc(N(C)C)cc1)c1nc2ccccc2s1`, the Potency was 14.6 µM (active).

In the case of `Nc1ccc2nc(-c3ccccc3)c(-c3ccccc3)nc2c1`, the max response is -17.1% (inactive). For the compound `Cc1cccc(CN2C(=O)N/C(=C/c3ccc(C)s3)C2=O)c1`, the Potency is 9.94 µM (active).

For `CC(=O)c1ccc2cccc3c2c1N=CN3C`, the Potency was 15.8 µM (active).

For the compound `Cn1cc(/C=C2\SC(=O)N(c3ccccc3)C2=O)c2ccccc21`, the max response is -28.8% (inactive). Still for that read-out and setting: under `CCCOc1cc(N(CC)CC)ccc1/C=C(/C#N)c1nc2ccc(C)cc2[nH]1` stands 0.514% (inactive). Take `CN(C)c1ccccc1-c1cc(NC=O)c2ncc(-c3cccc(C(F)(F)F)c3)n2c1`: the Potency was 15.8 µM (active).

For the compound `Nc1c(C(=O)C2CC2)sc2nc(-c3cccs3)cc(C(F)(F)F)c12`, the Potency was 1.64 µM (active). On to `N#C/C(=C\c1ccc(N2CCCCC2)o1)C(N)=O`, for which the Potency is 15.8 µM (active). On to `CCn1cc(/C=C/c2cc[n+](C)cc2)c2ccccc21`, for which the Potency is 0.79 µM (active). `Cc1ccc(-n2c(=O)c3ccc(C(=O)NCc4ccccc4Cl)cc3n(CC(=O)Nc3cccc(Cl)c3)c2=O)cc1`: the max response was -26% (inactive). As for `O=C1N/C(=N\N=C\c2ccco2)SC1Cc1ccccc1[N+](=O)[O-]` (stereo not given), the max response is -0.95% (inactive). Regarding `O=C(O)c1ccc(-c2ccc(/C=N/Nc3ccc([N+](=O)[O-])cc3)o2)cc1`, the Potency was 15.8 µM (active). Consider `N#CCC(=O)N/N=C/c1ccc(N2N=C(c3ccccc3)CC2c2ccccc2)cc1` (stereo not given), for which the Potency was 18.4 µM (active). `CN(C)CCCNc1cc(N2CCN(C3CCCCC3)CC2)c2noc3c2c1C(=O)c1ccccc1-3`: the Potency was 9.2 µM (active). On the same count and under the same terms, the same measure for `Cn1cc(/C=C/c2ccnc3ccccc23)c2ccccc21`: 23.1 µM (active). `CC1CC(=O)C2=C(C1)OC(N)=C(C#N)C2c1coc2ccccc2c1=O` (stereo not given): the max response is -25.1% (inactive). In the case of `COc1cccc(C2=CC(c3cccs3)n3nnnc3N2)c1` (stereo not given), the Potency is 6.27 µM (active). The same measure, in the same setting: under `N#Cc1c(-c2ccccc2F)cc(C2CC2)nc1SCC(=O)c1cccs1` stands 17.7 µM (active). Take `O=C(O)CSc1c2ccccc2cc2ccccc12`: the max response was -4.37% (inactive). Still for that read-out and setting: the same measure for `O=C(/C=C/c1cccs1)NCc1ccc2c(c1)OCO2`: 1.53% (inactive). With `S=C(Nc1cccc2ccccc12)NN1CCCCCC1`, the max response is 0.0404% (inactive). Turning to `COc1ccc(NC(=O)c2ccc(NC(=O)C(C)C)cc2)c([N+](=O)[O-])c1`, the max response is -19.6% (inactive). Same read-out and setting: under `COc1cc(OC)cc(C(=O)Nc2ccccc2C(=O)NC2CC2)c1` stands -22.6% (inactive); under `Cc1cccc(C)c1NC(=S)NC(C)CCc1ccccc1` (stereo not given), 1.36% (inactive). In the case of `O=C(NN=Cc1c(O)ccc2ccccc12)c1ccc2c(c1)OCO2`, the max response was -14.5% (inactive). Consider `C=C1C(=O)O[C@@H]2[C@H]1[C@@H](OC(=O)/C(C)=C/C)C/C(C)=C\C(=O)/C=C(\C)[C@@H]2O`, for which the max response was -29.6% (inactive).

On to `O=C(N/N=C/c1ccc([N+](=O)[O-])o1)c1cn2ccc3ccccc3c2n1`, for which the max response was -11.2% (inactive). For the compound `O=c1[nH]cnc2n[nH]nc12`, the Potency is 2.31 µM (active). On to `COC(=O)c1c(-c2ccccc2Cl)noc1/C=C/N(C)C`, for which the max response is 2.98% (inactive). In the case of `CN(C)c1ccc(/C=C2\Cc3ccccc3C2=O)cc1`, the Potency is 5.17 µM (active). Take `COc1ccc(/C=N/n2cc(-c3ccccc3)nc2N)cc1`: the max response was -18.9% (inactive).
